Bioassay records (PubChem BioAssay)
IL-1B inflam inh: qHTS for Inhibitors of Inflammasome Signaling: IL-1-beta AlphaLISA Primary Screen | THP-1 LPS/ATP IL-1B secretion, AlphaLISA, 16 h; active compounds read low | activity change, % at 57.5 µM | 4.7% of 360,000 active; in the data active = activity change below about -50%; inconclusive = mostly about -30% to -49%; note: % is set by controls: 0 for no effect and ±100 for the full control effect
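THP-1 cells pretreated 1 hr with compounds (up to 57.5 uM final), then stimulated with LPS (250 ng/mL final) plus ATP (1.25 mM final); secreted IL-1B measured by AlphaLISA after 16 hr, decreased signal indicating inhibition.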
SW480 rereplic: A quantitative high throughput screen for small molecules that induce DNA re-replication in SW480 colon adenocarcinoma cells. 1.8% of 340,000 active. Potency, µM (titrated, usually from 46.1 µM), for inactives: top-dose re-replication activation, hits mostly activators. SW480 DNA re-replication, Hoechst DNA content imaging, 48 h. AID 624297, 2012; note: potency is the fitted concentration of half-maximal effect; % of control where 0% means no effect; nearly all actives have a fitted effect of over 55% in size
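SW480 cells exposed to compounds for 48 hr at 37 C, 5% CO2, then Hoechst-stained 40 min. Nuclear DNA content imaged by fluorescence scanning (405 nm excitation, 500-530 nm emission); re-replication scored as increased high-intensity nuclei.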
DT40 TDP1 CPT: qHTS for Inhibitors of human tyrosyl-DNA phosphodiesterase 1 (TDP1): qHTS in cells in presence of CPT | chicken DT40 Tdp1-/-;hTDP1 cells + 20 nM CPT, ATP luminescence, 48 h | Potency, µM (top dose mostly 46.2 µM), for the others: at the top dose activity change, negative = growth inhibition, usual class: inhibitors | 12% of 420,000 active | AID 686979, 2013; note: potency is the fitted concentration of half-maximal effect; % is set by controls: 0 for no effect and ±100 for the full control effect; nearly all actives have a fitted effect of over 55% in size
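Chicken DT40 Tdp1-/- cells complemented with human TDP1, 400 cells/well, exposed to compounds plus 20 nM camptothecin for at least 48 h at 37 C; viability read as ATP content by CellTiter-Glo luminescence.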
Chronic BCR inh: qHTS Assay to Find Inhibitors of Chronic Active B-Cell Receptor Signaling; ABC-DLBCL IkBa-CBG/CBR reporter, luminescence ratio, 4 h; Potency, µM (titrated, usually from 46.1 µM), without a hit: at the highest dose activity change, negative = inhibition, usual class: inhibitors; 0.05% of 340,000 active; active = well fitted inhibition curve with a large enough effect in the signal ratio, with a control signal flat, not every such curve was filed as active; inconclusive = small, poorly fitted or top-dose-only effect, or effect the other way, or a change in a side signal; the % refers to the signal ratio;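 note: potency is the fitted concentration of half-maximal effect; plate controls were basal doxycycline-induced cells for no effect and cells given 10 µM MG132 for full effect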
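Compounds up to 46 uM were incubated four hours with TMD8 cells whose green CBG68 luciferase is fused to IkappaBalpha; red CBR luminescence normalised the signal, and concentration-effect curves were fitted to fusion, red and ratio data.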
DT40 TDP1 no CPT: qHTS for Inhibitors of human tyrosyl-DNA phosphodiesterase 1 (TDP1): qHTS in cells in absence of CPT; DT40 Tdp1-/- hTDP1 cells, no CPT, ATP luminescence, 48 h; Potency, µM (doses to about 46.2 µM), inactives show at the top dose activity change, negative = growth inhibition, hits mostly inhibitors; 15% of 420,000 active; AID 686978, 2013; note: potency is the fitted concentration of half-maximal effect; % is set by controls: 0 for no effect and ±100 for the full control effect; nearly all actives have a fitted effect of over 55% in size
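A cellular qHTS used chicken DT40 cells lacking endogenous Tdp1 but carrying stably transfected human TDP1. Compounds were applied without camptothecin, and cell growth kinetics were judged by ATP-dependent luminescence after ≥48 hr.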
MCF10A rerep: A quantitative high throughput screen for small molecules that induce DNA re-replication in MCF 10a normal breast cells. MCF 10A DNA re-replication, Hoechst nuclear intensity, 48 h. Potency, µM (series often up to 46.1 µM), for inactives: top-dose activity, positive = re-replication, hits mostly activators. 2.9% of 350,000 active; note: potency is the fitted concentration of half-maximal effect; % of control where 0% means no effect; nearly all actives have a fitted effect of over 50% in size
Starred values were filed as active, the others as inactive; ? = inconclusive; / = not tested or not shown. In the library only some 19% were active in any assay of this set; here they are far more common. Unless noted, calls come from the whole dose curve; as a rule, active = well fitted curve in the direction sought with a large enough effect; inconclusive = small, poorly fitted or top-dose-only effect, or another doubt; inactive = no such curve, though single readings can be large; an effect the other way counts as inactive or inconclusive.

SMILES | IL-1B inflam inh | SW480 rereplic | DT40 TDP1 CPT | Chronic BCR inh | DT40 TDP1 no CPT | MCF10A rerep
O=C(NCc1nc2ccccc2[nH]1)C1=C[C@H](c2ccccc2)C[C@H](OCc2ccc(CO)cc2)O1 | ? | -0.8% | ? | ? | ? | ?
CSCc1ccc(C(=O)NC(C)c2cnn(-c3ccccn3)c2C)o1 (stereo not given) | 0.3 | 1.8% | -3.5% | 5.9% | -15.3% | 4.3%
COc1ccc(C2C(C#N)C(C#N)N3CCCN23)cc1 (stereo not given) | -7.9 | 8.8% | -11.4% | -5.1% | -14.2% | 4.4%
O=C(OCC(=O)N1CCN(c2ccccc2)CC1)c1ncc(Cl)c(Cl)c1Cl | -17.4 | -41.2% | -7.7% | -7.7% | -12.2% | -29.4%
CCNc1ncnc2c1cnn2C1CCCO1 (stereo not given) | -6.1 | 0.6% | -16.3% | / | -11.0% | -1.9%
CN(C(=O)CSc1cc(Cl)ccc1Cl)C1CCS(=O)(=O)C1 (stereo not given) | -0.6 | 0.3% | -2.2% | ? | -9.8% | 4.3%
Cc1nc(-c2ccc(C(=O)Nc3ccc(F)cc3)cc2)cs1 | 31.5 | 1.8% | 13.7% | ? | 4.8% | 1.9%
COc1ccc(C(O)c2nc(-c3ccccc3OC)cs2)cc1 (stereo not given) | 10.1 | / | ? | / | ? | /
CC(=O)Nc1ccc(S[C@@H](CCN2CC[C@H](C(C)(C)C)CCC2=O)c2ccccc2)cc1 | -74.5* | -0.4% | 20.6µM* | 1.1% | 18.4µM* | ?
C=CCOc1c(Br)cc(/C=N/n2c(CC)n[nH]c2=S)cc1Br | -8.4 | ? | ? | 1.3% | ? | 16.4µM*
COc1ccc(S(=O)(=O)NCC(c2cccs2)S(=O)(=O)c2ccc(C)cc2)cc1F (stereo not given) | / | / | ? | -0.1% | 16.4µM* | /
Cc1ccccc1NC(=O)c1c(C)oc2ccc(O)c(CN3CCC(C)CC3)c12 | / | / | 16.4µM* | / | 23.1µM* | /
COc1ccc(C)cc1NC(=O)C(=O)NCCc1csc2nc(-c3ccccc3F)nn12 | / | / | -5.6% | / | -26.3% | /
Cc1ccc(S(=O)(=O)NCC(=O)OCC(=O)NCc2ccco2)cc1 | -13.4 | -1.7% | 12.9% | 0.0% | 1.7% | 0.4%
O=C1CCC(C(=O)N2CCN(c3cnccn3)CC2)CN1CCc1cccc(F)c1 (stereo not given) | 4.7 | ? | -9.1% | 3.0% | 20.7% | 3.7%
Cc1ccccc1NC(=O)CCC(=O)N/N=C/c1ccncc1 | -11.9 | 2.8% | -10.8% | 2.9% | 12.9% | 0.4%
CSc1ncc(C(=O)Nc2ccccc2C(=O)c2ccccc2)c(C)n1 | / | / | -1.3% | / | -15.9% | /
Cc1c(NC(=O)Nc2ccc3c(c2)OCO3)cccc1[N+](=O)[O-] | -27.8 | 9.7% | -15.7% | -0.9% | 8.5% | -1.8%
Cc1cccc(N2CCN(C(=O)c3cn(CC(C)C)c(=O)c4c3c3ccccc3n4C)CC2)c1C | / | / | 8.2µM* | / | 5.17µM* | /
COc1ccc2nc(N/C(N)=N/C(=S)Nc3cccc(C)c3)nc(C)c2c1 | -56.2* | 15.5% | ? | -0.2% | 25.9µM* | 26.4%
COC(=O)c1nnn(CC(=O)NC(=O)Nc2ccccc2)c1C(=O)OC | -70.1* | -0.1% | 12.2% | -0.5% | -16.3% | ?
CCc1ccccc1NC(=O)/C(=C/c1ccco1)c1ccccc1 | -15.0 | 7.1% | ? | -8.1% | 18.4µM* | ?
CC(=NNC(=O)c1ccncc1)c1cccc(Cl)c1 | -14.7 | -0.5% | 8.7% | / | -19.8% | 0.9%
Cc1ccc(SC[C@H](C)CN2CC[C@H](C(C)(C)C)CCC2=O)cc1 | 20.6 | -6.5% | ? | 20.6% | 16.4µM* | 20.5%
Cc1noc(C)c1CSCC(=O)Nc1cc(C(F)(F)F)ccc1N1CCCCC1 | -6.5 | 13.7% | 18.4µM* | 4.7% | 16.4µM* | ?
SMILES | IL-1B inflam inh | SW480 rereplic | DT40 TDP1 CPT | Chronic BCR inh | DT40 TDP1 no CPT | MCF10A rerep
O=C(Nc1cccc(Cl)c1)OCCOCCOC(=O)Nc1cccc(Cl)c1 | -4.5 | 2.1% | ? | / | 16.4µM* | 20.6µM*
CCOC(=O)c1ccc(S(=O)(=O)N2CCN(C/C=C/c3ccccc3)CC2)cc1 | 1.1 | -12.1% | ? | 3.7% | 13µM* | 8.4%
CC(C)[C@H](NC(=O)CCCn1nnc2ccccc2c1=O)C(=O)O | -73.5* | -3.4% | -1.7% | 6.9% | -0.1% | 0.3%
Cc1csc(NC(=O)CSc2nc3[nH]c(=O)cc(O)c3s2)n1 | -105.0* | ? | 20.6µM* | / | 14.6µM* | 9.2µM*
CC(=C/c1ccco1)/C=N/NC(=O)CSc1nnc(SCc2ccc(C)cc2)s1 | 5.0 | -4.3% | -1.5% | ? | ? | ?
CC(=O)Nc1ccc(S(=O)(=O)Nc2ccc3c(c2)OCO3)cc1 | 0.3 | -2.6% | -29.7% | -0.9% | ? | 6.4%
C[C@@H]1CN([C@H](C)CO)C(=O)CCCn2nncc2CO[C@@H]1CN(C)C(=O)Nc1ccc(N2CCCCC2)cc1 | 20.1 | / | 2.9% | / | ? | /
Cc1onc(-c2ccccc2Cl)c1C(=O)Oc1ccc(Br)cc1 | / | / | -22.2% | / | -19.2% | /
O=c1[nH]cnc2c1ncn2[C@@H]1O[C@H](CO)[C@@H](O)[C@H]1O | 2.6 | -10.7% | -9.3% | 0.8% | 17.2% | ?
Cc1csc(CNc2ncnc3ccc(-c4ccc5c(ccn5C)c4)cc23)c1 | / | / | / | 10.0% | / | /
c1ccc(CN2CCN(c3nc(-c4ccccc4)nc(-n4ccnc4)n3)CC2)cc1 | ? | 20.6µM* | 16.4µM* | ? | 18.4µM* | ?
CC(C)C1C(=O)N(Cc2cn(CC3CCCCC3)nn2)CCS(=O)(=O)N1Cc1ccc(-c2ccncc2)cc1 (stereo not given) | -8.0 | / | -29.8% | / | ? | /
Cc1nnc(SCC(=O)N/N=C/c2cn(-c3ccccc3)nc2-c2ccccc2)n1-c1ccccc1 | -78.4* | 17.0% | ? | -2.3% | ? | ?
Cc1onc(-c2ccccc2)c1C(=O)N/N=C/c1c[nH]c2ccccc12 | -71.9* | -47.2% | -12.4% | ? | ? | ?
Cc1cccc(CNC(=O)c2cc(S(=O)(=O)N3CCOCC3)cn2C)c1 | -6.1 | -3.9% | -0.9% | -13.9% | 30.4% | 2.3%
